# Results as given in PubChem BioAssay AID1345085 (National Center for Advancing Translational Sciences (NCATS), 2018).
# Records with an inconclusive call do not appear. Entries that show only a call come without a potency. Calls of active or inactive are those of the source. Calls follow the shape of the dose curve; as a rule, active = well fitted cell-killing curve with a large enough effect; inconclusive = small, poorly fitted or top-dose-only effect, or effect the other way; inactive = no such curve, though single readings can be large or run the other way.
# Tested on: C33A
# Assay: Confirmatory qHTS for gynecologic anti-cancer compounds from libraries of approved drugs and bioactive compounds; also: nearly all actives have a fitted effect of over 55% in size
# Details: gynecologic cancer cell panel viability, ATPlite luminescence, 48 h; series mostly up to 57.6 µM
# Procedure, shortened: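 Cells (1,000/well) were plated, left 16 h at 37 C/5% CO2, then given compound at 11 concentrations (1:3) from 57.5 uM to 0.977 nM for 48 h. ATPlite luminescence after 15 min at room temperature gave IC50 values.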
# Potency is read from the fitted curve at half-maximal effect.
row,SMILES,Potency
1,NC1(c2ccc(-c3nc4ccn5c(=O)[nH]nc5c4cc3-c3ccccc3)cc2)CCC1,inactive
2,O=C(NOC[C@H](O)CO)c1ccc(F)c(F)c1Nc1ccc(I)cc1F,inactive
3,COc1cc(F)c(F)c(Nc2ccc(I)cc2F)c1NS(=O)(=O)C1(CC(O)CO)CC1 (stereo not drawn),inactive
4,O=C1c2c(O)ccc(O)c2C(=O)c2c(NCCNCCO)ccc(NCCNCCO)c21,0.306 µM (active)
5,CCCCc1oc2ccc(NS(C)(=O)=O)cc2c1C(=O)c1ccc(OCCCN(CCCC)CCCC)cc1,27.3 µM (active)
6,COc1ccc2c(c1)c(CC(=O)O)c(C)n2C(=O)c1ccc(Cl)cc1,inactive
7,CCN(CC)CCOc1ccc(/C(=C(\Cl)c2ccccc2)c2ccccc2)cc1,79.4 µM (active)
8,CCCC(=O)O[C@]1(C(=O)CCl)[C@@H](C)C[C@H]2[C@@H]3CCC4=CC(=O)C=C[C@]4(C)[C@@]3(F)C(=O)C[C@@]21C,inactive
9,Cc1cnc(Nc2ccc(F)cc2Cl)nc1-c1c[nH]c(C(=O)NC(CO)c2cccc(Cl)c2)c1 (stereo not drawn),inactive
10,O=c1c2ccccc2nc2n1CCc1c-2[nH]c2ccccc12,inactive
11,CC(Oc1ccc2[nH]nc(/C=C/c3cnn(CCO)c3)c2c1)c1c(Cl)cncc1Cl (stereo not drawn),inactive
12,COc1ccc2cc3[n+](cc2c1OC)CCc1cc2c(cc1-3)OCO2,inactive
13,OC[C@H]1O[C@@H](n2cnc3c(=S)nc[nH]c32)[C@H](O)[C@@H]1O,10.9 µM (active)
14,CN(Cc1cnc2nc(N)nc(N)c2n1)c1ccc(C(=O)N[C@@H](CCC(=O)O)C(=O)O)cc1,inactive
15,Cc1csc(NC(=O)c2sc3nc4c(c(C(F)(F)F)c3c2N)CCC4)n1,1.93 µM (active)
16,COc1cc(Nc2c(C#N)cnc3cc(OCCCN4CCN(C)CC4)c(OC)cc23)c(Cl)cc1Cl,27.3 µM (active)
17,Cc1ccc(C(=O)N(CCCN)C(c2oc3cc(Cl)ccc3c(=O)c2Cc2ccccc2)C(C)C)cc1 (stereo not drawn),0.769 µM (active)

row,SMILES,Potency
1,O=C(Nc1cn[nH]c1-c1nc2ccc(CN3CCOCC3)cc2[nH]1)NC1CC1,13.7 µM (active)
2,O=c1[nH]c(=O)n([C@H]2C[C@H](O)[C@@H](CO)O2)cc1F,2.17 µM (active)
3,COc1cc2c(NC3CCN(C(C)C)CC3)nc(C3CCCCC3)nc2cc1OCCCN1CCCC1,15.3 µM (active)
4,CCN1CCN(Cc2ccc(Nc3ncc(F)c(-c4cc(F)c5nc(C)n(C(C)C)c5c4)n3)nc2)CC1,inactive
5,C=CC(=O)Nc1cc2c(Nc3ccc(F)c(Cl)c3)ncnc2cc1OCCCN1CCOCC1,24.3 µM (active)
6,CC(=O)OC12COC1CC(O)C1(C)C(=O)C(O)C3=C(C)C(OC(=O)C(O)C(NC(=O)OC(C)(C)C)c4ccccc4)CC(O)(C(OC(=O)c4ccccc4)C21)C3(C)C (stereo not drawn),inactive
7,CNC(=O)c1nn(C)c2c1C(C)(C)Cc1cnc(Nc3ccc(N4CCN(C)CC4)cc3)nc1-2,inactive
8,CCCC(Nc1nc(-c2ccc(NC(=O)NCC)c(OC)c2)ncc1C)c1cccnc1 (stereo not drawn),0.153 µM (active)
9,COc1c(C)c2c(c(O)c1C/C=C(\C)CCC(=O)O)C(=O)OC2,inactive
10,CC(C)C[C@H](NC(=O)[C@H](CCc1ccccc1)NC(=O)CN1CCOCC1)C(=O)N[C@@H](Cc1ccccc1)C(=O)N[C@@H](CC(C)C)C(=O)[C@@]1(C)CO1,6.11 µM (active)
11,CC(C)c1nn(-c2c(Cl)cccc2Cl)c2nc(Cc3ccc(OCCO)cc3)[nH]c(=O)c12,0.0968 µM (active)
12,c1nc2nc(Nc3ccc(N4CCOCC4)cc3)nc(NC3CCCCC3)c2[nH]1,inactive
13,Cc1cnc(Nc2ccc(OCCN3CCCC3)cc2)nc1Nc1cccc(S(=O)(=O)NC(C)(C)C)c1,inactive
14,Cc1c(NC(=O)OCC2COCCN2)cn2ncnc(Nc3ccc4c(cnn4Cc4cccc(F)c4)c3)c12 (stereo not drawn),24.3 µM (active)
15,Cn1c(=O)c(F)c(Nc2ccc(I)cc2F)c2c(=O)n(CC(O)CO)cnc21 (stereo not drawn),inactive
16,CC1=C(CO)C(=O)O[C@@H]([C@@H](C)[C@H]2CC[C@H]3[C@@H]4C[C@H]5O[C@]56[C@@H](O)C=CC(=O)[C@]6(C)[C@H]4CC[C@]23C)C1,2.11 µM (active)
